# Target: Calmodulin-1 (Homo sapiens) (UniProt P0DP23)
# Experiment: calcium-bound CALM1 binders on microarrays, profiling panel, artefact control for SMM control-protein annotation, biochemical, small-molecule microarray, Cy5-labelled CALM1, plus calcium (AID 1112);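 further: score merges spot fluorescence with signal to noise from triplicate slides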
# Conditions: Cy5-CALM1 binding fluorescence, higher = more signal
row,Structure (SMILES),composite z-score
1,CC(C)(C)OC(=O)CC[C@@]1(C(=O)NCc2ccccc2)N=C(c2ccc(OCCCO)cc2)O[C@@H]1c1ccccc1N=[N+]=[N-],0.493
2,C=CC[C@@]1(C(=O)N2CCOCC2)N=C(c2ccc(OCCCO)cc2)O[C@@H]1c1ccccc1CN=[N+]=[N-],0.365
3,COC(=O)[C@@]1(Cc2ccc(F)cc2)[C@H]2c3cc(C(=O)N4CCCC4)n(CCc4ccc(O)c(O)c4)c3C[C@H]2CN1C(=O)c1ccccc1,0.694
4,CCOC(=O)C[C@H]1[C@H](OC(=O)c2cc3ccccc3oc2=O)[C@@H](NC(=O)c2ccc(-c3ccccc3)cc2)c2cc(OCCCO)ccc2N1C(=O)c1ccc2ccccc2n1,-0.455
5,COc1ccc([Si](C)(C)[C@H]2[C@H](CCn3cc([C@H](O)c4ccccc4)nn3)O[C@@]3(C(=O)N(Cc4ccc(N5C(=O)c6cccc7cccc5c67)cc4)c4ccccc43)[C@@H]2C)cc1,0.0758
6,C[C@@H]1NC(=O)[C@@]23C(=O)N[C@@H](Cc4ccccc4)C2[C@H](C)[C@@]2(C)O[C@H]2C3/C=C/C/C=C\CNC(=O)[C@@H]2CCCN2C1=O (stereo partly drawn),-0.556
7,COC(=O)[C@@]1(Cc2ccccc2)[C@H]2c3cc(C(=O)N(C)C)n(Cc4c(CO)[nH]cc(C)c4=O)c3C[C@H]2CN1C(=O)c1ccccc1,0.0907
8,COC(=O)CCCCCCC(=O)Nc1ccc(NC(=O)CCCC[P+](c2ccccc2)(c2ccccc2)c2ccccc2)cc1,-0.516

# Tested on: not listed separately
# Experiment: small-molecule microarray binders of probe aWnt5a, primary screen, biochemical, biotinylated probe, 635/667 nm fluorescence (AID 1113);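 further: score merges 667 nm fluorescence intensity with signal-to-noise per printed feature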
# Conditions: higher = more signal
row,Structure (SMILES),composite z-score
1,COc1ccc([Si](C)(C)[C@@H]2[C@@H](CC(=O)N3Cc4ccccc4C[C@H]3CO)O[C@]3(C(=O)N(C)c4ccccc43)[C@H]2C)cc1,0.0102
2,O=C(N1CCCCC1)[C@@]1(CCS(=O)(=O)c2ccccc2)COC(c2ccc(OCCCO)cc2)=N1,0.0374
3,O=C1NC(=O)C2C1C=CC(C(O)CCc1ccccc1)N2Nc1ccc(Cl)cc1Cl (stereo not drawn),0.539
4,C=CCC(OC(C)=O)[C@@H]1[C@@H](N(Cc2cc3ccccc3o2)C(=O)c2ccc(-c3ccccc3)cc2)c2cc(OCCCO)ccc2N1C(=O)c1ccc2ccccc2c1 (stereo partly drawn),-0.0398
5,CCOC(=O)C[C@H]1[C@H](OC(=O)Cc2ccc3c(c2)OCO3)[C@@H](NC(=O)Cc2ccc(OC)cc2)c2cc(OCCCO)ccc2N1C(=O)c1ccc2ccccc2n1,-0.0792
6,COC(=O)c1c2oc(c1C(=O)OC)C(=O)N(Cc1ccccc1)Cc1cn(nn1)C[C@H](Cc1ccccc1)NC(=O)N[C@H](CO)CC2,-0.0194
7,NC(N)=NCCCn1cc(CNC(=O)[C@@H](N)Cc2ccccc2)nn1,-0.128
8,NC(=O)N1C(=O)C2C(C1=O)C1C=C(CCCO)C2C(c2cccs2)N1Cc1cccc(OC(F)(F)F)c1 (stereo not drawn),-0.0721
9,CCOC(=O)C[C@H]1[C@H](OC(=O)c2cc3ccccc3oc2=O)[C@@H](NC(=O)Cc2ccc(OC)cc2)c2cc(OCCCO)ccc2N1C(=O)c1ccc2ccccc2n1,0.0257
10,COCCOC(=O)N1C(=O)[C@@]2(c3cc(C#CC4=CCCCC4)ccc31)[C@H](c1ccc(OCCO)cc1)N1[C@H](c3ccccc3)[C@H](c3ccccc3)OC(=O)[C@H]1[C@@H]2C(=O)NC[C@H](O)c1ccccc1,-0.0297
11,COC(=O)c1nc2oc1CC[C@@H](CO)NC(=O)N(C)Cc1cnnn1C[C@H](Cc1ccccc1)NC2=O,-0.159
12,CN1C(=O)C2C=CC(C(O)COCc3ccccc3)N(N(c3ccccc3)c3ccccc3)C2C1=O (stereo not drawn),0.0915
13,COc1cc2c(cc1O)C(C)N(Cc1ccc([N+](=O)[O-])o1)CC2 (stereo not drawn),0.138
14,C=CCOC(=O)[C@H]1[C@@H]2C(=O)O[C@@H](c3ccccc3)[C@@H](c3ccccc3)N2[C@@H](c2ccc(OCCOC(=O)[C@@H]3C[C@@H]4C(=O)N[C@@H](CCCCN(C)C)C(=O)N4[C@@H]3c3ccc(O)cc3)cc2)[C@]12C(=O)Nc1ccccc12,-0.124
15,CCOC(=O)C1=C[C@@H](c2ccccc2)N(S(=O)(=O)c2ccc(C)cc2)[C@H]1c1ccccc1Cl,-0.0161
16,C[N+](C)(C)CCCCCCNC(=O)[C@H]1C[C@H]2C(=O)NCC(=O)N2[C@H]1c1ccc(O)cc1,-0.0846
17,COc1cc(CO)cc(I)c1O[C@H]1C=C(C(=O)NCCO)C[C@@H](NCc2ccc(F)cc2)[C@@H]1O,-0.202
18,COC1OC[C@]2(C)[C@H]3C4=C(CN2C(=O)OC(C)(C)C)[C@H](C)C(CO)C(CO)C4CC[C@@H]13 (stereo partly drawn),-0.0007

row,Structure (SMILES),composite z-score
1,O=C1O[C@H](c2ccccc2)[C@H](c2ccccc2)N2[C@H]1[C@@H](C(=O)Nc1nc3ccccc3s1)[C@]1(C(=O)Nc3ccc(C#CCCO)cc31)[C@H]2c1ccc(O)cc1,-0.0519
2,C=CCC(OC(C)=O)[C@@H]1[C@@H](N(Cc2cc3ccccc3o2)C(=O)Cc2ccc(F)cc2)c2cc(OCCCO)ccc2N1C(=O)c1ccc2ccccc2c1 (stereo partly drawn),-0.0843
3,OCCCC1=CC(c2ccc(CN3CCCC3)cc2)N(Cc2sc3ccccc3c2Cl)CC1 (stereo not drawn),-0.113
4,O=C1O[C@H](c2ccccc2)[C@H](c2ccccc2)N2[C@H]1[C@@H](C(=O)N1CCN(c3ncccn3)CC1)[C@]1(C(=O)Nc3ccc(C#CC4(O)CCCCCC4)cc31)[C@H]2c1ccc(OCCO)cc1,0.793
5,O=C1C2C=CC(C(O)c3ccc(Br)cc3)N(Nc3ccccc3F)C2C(=O)N1c1ccccc1 (stereo not drawn),-0.0718
6,COCCOC(=O)N1C(=O)[C@@]2(c3cc(C#CCC(C(=O)OC)C(=O)OC)ccc31)[C@H](C(=O)N1CCc3cc(OC)c(OC)cc3C1)[C@H]1C(=O)O[C@H](c3ccccc3)[C@H](c3ccccc3)N1[C@@H]2c1ccc(OCCO)cc1,-0.006
7,CC(CO)N1C(=O)[C@@H]2[C@H]3C(=O)OCC=C[C@H]3OC23C=CCN(CCN2CCOCC2)C(=O)[C@@H]13 (stereo partly drawn),-0.144
8,C=C(COC)C(=O)CC[C@@H](OC(=O)c1cccnc1)c1ccc(OCCO)cc1,-0.0944
9,COC(=O)[C@@]1(Cc2ccc(OC)cc2)[C@H]2c3cc(C(=O)N4CCCC4)n(Cc4cccc5ccccc45)c3C[C@H]2CN1C(=O)c1ccccc1,0.0913
10,CC(C)(C)OC(=O)CC[C@@]1(C(=O)NCc2ccccc2)N=C(c2ccc(OCCCO)cc2)O[C@@H]1c1ccccc1N=[N+]=[N-],0.112
11,C=CC[C@@]1(C(=O)N2CCOCC2)N=C(c2ccc(OCCCO)cc2)O[C@@H]1c1ccccc1CN=[N+]=[N-],0.0998
12,COC(=O)[C@@]1(Cc2ccc(F)cc2)[C@H]2c3cc(C(=O)N4CCCC4)n(CCc4ccc(O)c(O)c4)c3C[C@H]2CN1C(=O)c1ccccc1,0.752
13,CCOC(=O)C[C@H]1[C@H](OC(=O)c2cc3ccccc3oc2=O)[C@@H](NC(=O)c2ccc(-c3ccccc3)cc2)c2cc(OCCCO)ccc2N1C(=O)c1ccc2ccccc2n1,-0.104
14,COc1ccc([Si](C)(C)[C@H]2[C@H](CCn3cc([C@H](O)c4ccccc4)nn3)O[C@@]3(C(=O)N(Cc4ccc(N5C(=O)c6cccc7cccc5c67)cc4)c4ccccc43)[C@@H]2C)cc1,-0.131
15,C[C@@H]1NC(=O)[C@@]23C(=O)N[C@@H](Cc4ccccc4)C2[C@H](C)[C@@]2(C)O[C@H]2C3/C=C/C/C=C\CNC(=O)[C@@H]2CCCN2C1=O (stereo partly drawn),-0.196
16,COC(=O)[C@@]1(Cc2ccccc2)[C@H]2c3cc(C(=O)N(C)C)n(Cc4c(CO)[nH]cc(C)c4=O)c3C[C@H]2CN1C(=O)c1ccccc1,0.108
17,COC(=O)CCCCCCC(=O)Nc1ccc(NC(=O)CCCC[P+](c2ccccc2)(c2ccccc2)c2ccccc2)cc1,-0.0751
